Test results published in PubChem BioAssay.

These compounds were tested against Torsin-1A-interacting protein 1 (Homo sapiens) (UniProt Q5JTV8) (assay: compound microarray binding of lysate hLAP1 – cell lysate, small-molecule microarray, COS7 lysate, 635/667 nm fluorescence, primary screen (AID 1116)). Conditions: 635 nm fluorescence, higher = more signal.
Sequence of Torsin-1A-interacting protein 1 (Homo sapiens) (Q5JTV8 whole entry, looked up): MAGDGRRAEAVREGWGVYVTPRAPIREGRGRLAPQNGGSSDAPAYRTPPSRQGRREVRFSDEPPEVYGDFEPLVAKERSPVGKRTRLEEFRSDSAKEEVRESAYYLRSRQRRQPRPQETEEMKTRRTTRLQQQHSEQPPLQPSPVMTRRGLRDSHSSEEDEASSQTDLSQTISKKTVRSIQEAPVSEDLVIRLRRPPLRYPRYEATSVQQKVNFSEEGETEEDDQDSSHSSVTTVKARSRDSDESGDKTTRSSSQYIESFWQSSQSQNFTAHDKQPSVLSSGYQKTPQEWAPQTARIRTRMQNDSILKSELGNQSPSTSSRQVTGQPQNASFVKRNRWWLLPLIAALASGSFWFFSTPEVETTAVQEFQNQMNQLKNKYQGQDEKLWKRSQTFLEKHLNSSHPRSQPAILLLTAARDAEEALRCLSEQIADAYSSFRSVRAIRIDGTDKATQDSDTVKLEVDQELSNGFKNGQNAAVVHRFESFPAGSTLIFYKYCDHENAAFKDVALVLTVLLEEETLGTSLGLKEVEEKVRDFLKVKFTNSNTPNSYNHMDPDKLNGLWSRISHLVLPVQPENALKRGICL

**Q.** `O=C1C2C=CC(C(O)c3cccc4ccccc34)N(n3cnnc3)C2C(=O)N1Cc1ccccc1` (configuration not stated) was tested. Which composite z-score did it give?
**A.** The composite z-score was 0.67.

**Q.** For `O=C1C2C=CC(C(O)c3ccc(B(O)O)cc3)N(Nc3ccc([N+](=O)[O-])cc3)C2C(=O)N1c1ccccc1` (configuration not stated), which composite z-score is on record?
**A.** The composite z-score was 0.151.

**Q.** For `COCCOC(=O)N1C(=O)[C@@]2(c3ccccc31)[C@H](c1ccc(O)cc1)N1[C@H](c3ccccc3)[C@H](c3ccccc3)OC(=O)[C@H]1[C@@H]2C(N)=O`, which composite z-score is on record?
**A.** Its composite z-score is -0.571.

**Q.** Which composite z-score does the source give for `O=C1C2C=CC(C(O)CCc3ccccc3)N(Nc3ccccc3)C2C(=O)N1c1ccccc1` (configuration not stated) here?
**A.** Its composite z-score is 2.2.

**Q.** For `COc1ccc([Si](C)(C)[C@H]2[C@H](CC(=O)N3CCC[C@H]3CO)O[C@@]3(C(=O)N(c4ccccc4)c4ccccc43)[C@@H]2C)cc1`, which composite z-score is on record?
**A.** The composite z-score was 0.429.

**Q.** `CCCNC(=O)[C@@]1(C)c2ccccc2C(=O)N(Cc2ccc(OC(F)(F)F)cc2)[C@H]1c1ccc(CO)cc1` was tested. Which composite z-score did it give?
**A.** The composite z-score was 1.28.

These compounds were tested against Alpha-bungarotoxin (Bungarus multicinctus) (UniProt P60615) (assay: compounds binding labelled alpha-BTX control protein – biochemical, small-molecule microarray, Alexa647 label, 635/667 nm fluorescence, artefact control for SMM control protein annotation, profiling panel (AID 1117)). Conditions: alpha-BTX-A647 binding fluorescence, higher = more signal.
Sequence of Alpha-bungarotoxin (Bungarus multicinctus) (P60615 whole entry, looked up): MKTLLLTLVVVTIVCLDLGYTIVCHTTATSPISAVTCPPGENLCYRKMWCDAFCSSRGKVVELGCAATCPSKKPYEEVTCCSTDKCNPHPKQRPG

**Q.** With `C=CCN1C(=O)[C@@]2(O[C@@H](CCO)[C@H]([Si](C)(C)c3ccc(OC)cc3)[C@H]2C)c2cc(NC(C)=O)ccc21` as the compound, how does the composite z-score read?
**A.** Its composite z-score is 0.71.

**Q.** With `O=C1O[C@@H](c2ccccc2)[C@@H](c2ccccc2)N2[C@@H](c3ccc(O)cc3)[C@]3(C(=O)Nc4ccc(C#CCCO)cc43)[C@@H](C(=O)N3CCCCCCC3)[C@H]12` as the compound, how does the composite z-score read?
**A.** The composite z-score was 2.14.

**Q.** How did the composite z-score turn out when `NC(=O)[C@]1(Cc2ccccc2)N=C(c2ccc(OCCCO)cc2)O[C@@H]1c1ccccc1` was run?
**A.** The composite z-score was 1.23.

**Q.** `O=C1O[C@H](c2ccccc2)[C@H](c2ccccc2)N2[C@H]1[C@@H](C(=O)NC[C@H](O)c1ccccc1)[C@]1(C(=O)Nc3ccc(C#CC4=CCCCC4)cc31)[C@H]2c1ccc(O)cc1` was tested. Which composite z-score did it give?
**A.** The composite z-score was 1.52.

**Q.** How did the composite z-score turn out when `C=C[C@H](C)[C@H](O)c1ccc(OCCO)cc1` was run?
**A.** The composite z-score was -1.27.

**Q.** Which composite z-score does the source give for `O=S(=O)(NCCCO)c1ccc(Br)cc1` here?
**A.** Its composite z-score is 0.284.

**Q.** How did the composite z-score turn out when `O=C1c2ccccc2[C@](Cc2ccccc2I)(C(=O)O)[C@H](c2ccc(CO)cc2)N1Cc1ccccc1C(F)(F)F` was run?
**A.** Its composite z-score is 1.58.

**Q.** For `CCOC(=O)C1=C[C@@H](C(C)(C)C)N(S(=O)(=O)c2ccc(C)cc2)[C@H]1c1ccc(Cl)c(Cl)c1`, which composite z-score is on record?
**A.** The composite z-score was 1.35.

**Q.** With `COCC1=C([C@H](O)CCc2ccccc2)[C@H](CO)[C@@H]2C(=O)N(Cc3ccccc3)C(=O)[C@@H]2C1` as the compound, how does the composite z-score read?
**A.** The composite z-score was 0.206.

**Q.** With `C[N+](C)(C)CCCC[C@@H]1NC(=O)[C@H]2C[C@@H](C(=O)O)[C@@H](c3cccc(OCCO)c3)N2C1=O` as the compound, how does the composite z-score read?
**A.** Its composite z-score is 3.77.

**Q.** For `COc1ccc([Si](C)(C)[C@H]2[C@H](CC(=O)N3CCC[C@H]3CO)O[C@@]3(C(=O)N(Cc4cccc(N5CCC5=O)c4)c4ccccc43)[C@@H]2C)cc1`, which composite z-score is on record?
**A.** Its composite z-score is 0.872.

**Q.** For `C=CCNC(=O)[C@H]1[C@@H]2C(=O)O[C@@H](c3ccccc3)[C@@H](c3ccccc3)N2[C@@H](c2ccc(OCCO)cc2)[C@]12C(=O)N(C(=O)OCCOC)c1ccc(C#CC3(O)CCCCCC3)cc12`, which composite z-score is on record?
**A.** Its composite z-score is 1.52.

**Q.** `CCCCN1CC=CC23O[C@@H]4C=CCCOC(=O)C4[C@H]2C(=O)N(CCCO)[C@@H]3C1=O` (some centres not stated) was tested. Which composite z-score did it give?
**A.** The composite z-score was -1.13.

**Q.** With `O=C(N1CCCCC1)[C@]1(CCS(=O)(=O)c2ccccc2)N=C(c2ccc(OCCCO)cc2)O[C@@H]1c1ccccc1` as the compound, how does the composite z-score read?
**A.** Its composite z-score is 2.56.

**Q.** With `O=C1c2ccccc2[C@@]2(Cc3ccccc3N(Cc3ccccc3)C2=O)[C@H](c2ccc(CO)cc2)N1Cc1ccccc1C(F)(F)F` as the compound, how does the composite z-score read?
**A.** The composite z-score was -0.32.

**Q.** Which composite z-score does the source give for `CC(C)C(=C=CC[C@H](O)c1ccccc1OCCO)CCO` here?
**A.** The composite z-score was 1.92.

**Q.** For `C=CCC(OC(C)=O)[C@@H]1[C@@H](N(Cc2cc3ccccc3o2)C(=O)c2ccc(C)cc2)c2cc(OCCCO)ccc2N1C(=O)c1ccc(-c2ccccc2)cc1` (some centres not stated), which composite z-score is on record?
**A.** The composite z-score was 0.169.

**Q.** `CC(C)(C)OC(=O)CC[C@@]1(C(=O)NCC(O)CO)N=C(c2ccc(OCCCO)cc2)O[C@@H]1c1ccccc1` (some centres not stated) was tested. Which composite z-score did it give?
**A.** Its composite z-score is 1.04.

**Q.** How did the composite z-score turn out when `CCOC(=O)C1=CC[C@@H](c2cccc(Cl)c2)N(S(=O)(=O)c2ccc(C)cc2)[C@H]1c1ccc(C#N)cc1` was run?
**A.** The composite z-score was 1.39.

**Q.** With `COC(=O)[C@@]1(Cc2ccc(OC)cc2)[C@H]2c3cc(C(=O)N(C)C)n(Cc4ccc(OC)c(OC)c4)c3C[C@H]2CN1C(=O)c1ccccc1` as the compound, how does the composite z-score read?
**A.** The composite z-score was 1.73.

**Q.** With `OCCCc1cc[n+](Cc2cccc(OC(F)(F)F)c2)cc1` as the compound, how does the composite z-score read?
**A.** The composite z-score was 0.718.

**Q.** How did the composite z-score turn out when `O=C1O[C@@H](c2ccccc2)[C@@H](c2ccccc2)N2[C@@H](c3ccc(O)cc3)[C@]3(C(=O)Nc4ccccc43)[C@@H](C(=O)N3CCCCCCC3)[C@H]12` was run?
**A.** Its composite z-score is 3.12.

**Q.** Which composite z-score does the source give for `COCCCNC(=O)[C@@]1(C)c2ccccc2C(=O)N(Cc2ccccc2)[C@H]1c1ccc(CO)cc1` here?
**A.** The composite z-score was -0.564.

**Q.** For `COc1ccc([Si](C)(C)[C@H]2[C@H](CCO)O[C@@]3(C(=O)N(Cc4ccccc4)c4ccc(N5C(=O)COc6ccccc65)cc43)[C@@H]2C)cc1`, which composite z-score is on record?
**A.** The composite z-score was 0.662.

**Q.** With `C=C(C)[C@@H]1CC=C(C(O)C2C=CC3C(=O)N(Cc4ccccc4)C(=O)C3N2n2cnnc2)CC1` (some centres not stated) as the compound, how does the composite z-score read?
**A.** The composite z-score was 0.291.

**Q.** Which composite z-score does the source give for `C=C(CCCC)C(=O)CC[C@H](OC(=O)c1ccccc1-c1ccccc1C(=O)O)c1ccc(CO)o1` here?
**A.** Its composite z-score is 1.65.

**Q.** With `O=C1C2C=CC(C(O)C3CC=CCC3)N(n3cnnc3)C2C(=O)N1Cc1ccccc1` (configuration not stated) as the compound, how does the composite z-score read?
**A.** Its composite z-score is 0.365.

**Q.** For `C=CCC(OC(C)=O)[C@@H]1[C@@H](N(Cc2cc3ccccc3o2)C(=O)c2ccc(-c3ccccc3)cc2)c2cc(OCCCO)ccc2N1C(=O)Cc1ccc2ccccc2c1` (some centres not stated), which composite z-score is on record?
**A.** The composite z-score was 0.738.

**Q.** With `O=[N+]([O-])c1ccc(C[n+]2ccc(CCCO)cc2)o1` as the compound, how does the composite z-score read?
**A.** Its composite z-score is 1.47.

**Q.** Which composite z-score does the source give for `CC(c1ccccc1)C(O)C1C=CC2C(=O)N(Cc3ccccc3)C(=O)C2N1n1cnnc1` (configuration not stated) here?
**A.** The composite z-score was 0.512.

**Q.** With `O=C1C2C=CC(C(O)c3cccc4ccccc34)N(n3cnnc3)C2C(=O)N1Cc1ccccc1` (configuration not stated) as the compound, how does the composite z-score read?
**A.** Its composite z-score is 0.274.

**Q.** With `O=C1C2C=CC(C(O)c3ccc(B(O)O)cc3)N(Nc3ccc([N+](=O)[O-])cc3)C2C(=O)N1c1ccccc1` (configuration not stated) as the compound, how does the composite z-score read?
**A.** Its composite z-score is 0.435.

**Q.** `COCCOC(=O)N1C(=O)[C@@]2(c3ccccc31)[C@H](c1ccc(O)cc1)N1[C@H](c3ccccc3)[C@H](c3ccccc3)OC(=O)[C@H]1[C@@H]2C(N)=O` was tested. Which composite z-score did it give?
**A.** Its composite z-score is -0.448.

**Q.** With `O=C1C2C=CC(C(O)CCc3ccccc3)N(Nc3ccccc3)C2C(=O)N1c1ccccc1` (configuration not stated) as the compound, how does the composite z-score read?
**A.** The composite z-score was 3.09.

**Q.** With `COc1ccc([Si](C)(C)[C@H]2[C@H](CC(=O)N3CCC[C@H]3CO)O[C@@]3(C(=O)N(c4ccccc4)c4ccccc43)[C@@H]2C)cc1` as the compound, how does the composite z-score read?
**A.** Its composite z-score is 0.0488.

**Q.** `CCCNC(=O)[C@@]1(C)c2ccccc2C(=O)N(Cc2ccc(OC(F)(F)F)cc2)[C@H]1c1ccc(CO)cc1` was tested. Which composite z-score did it give?
**A.** The composite z-score was 0.0855.
